Data reported in PubChem BioAssay AID372 (MTDP, 2006).
Out of some 100,000 compounds screened, about 770 (0.77%) were called active. The sample holds actives, similar compounds and a random draw of the others, so the mix is not that of the screen. A number with no mark means an inactive call. No stated cut-off is given here; in the data, active means inhibition above about 50%; inactive means the rest.

Molecular target: Gag-Pol polyprotein (Human immunodeficiency virus type 1 group M subtype B (isolate HXB2)) (UniProt P04585)
Assay: RNase H inhibition, HIV 1 Gag Pol polyprotein, FRET biochemical assay, screening (AID 372)
Details: HIV-1 RT RNase H, FRET RNA/DNA substrate fluorescence; at 10 µM; hits give high values

| SMILES | inhibition |
| --- | --- |
| Cc1ccc(C)n1-c1ccc(Cl)c(O)c1 | 41% |
| COc1ccc(CCN(C)C2CC(=O)N(c3ccc(F)cc3)C2=O)cc1OC (configuration not stated) | 0% |
| Cc1sc2nc(SCC(=O)NCCO)[nH]c(=O)c2c1C | 2% |
| COc1cccc(C(=O)NNC(=O)C2CCCO2)c1 (configuration not stated) | 4% |
| CC(C)C1=CC(=NS(=O)(=O)c2ccc(Cl)cc2)C=C(C(C)C)C1=O | 5% |
| Cc1ccc(N2C(=O)CC(Cc3ccc(Cl)cc3)C2=O)cc1C (configuration not stated) | 5% |
| COc1ccc(N2C(=O)/C(=C\c3ccc(OC)c(O)c3)SC2=S)cc1 | 4% |
| O=C(COc1ccc([N+](=O)[O-])cc1)Nc1ccc2oc(-c3cccc(Cl)c3)nc2c1 | 9% |
| O=C(Nc1cccc(NC(=O)C(Cl)(Cl)Cl)c1)c1ccc(Cl)cc1Cl | 13% |
| COc1ccc(OC)c(/C=C/C(=O)c2c(-c3ccccc3)c3cc(Cl)ccc3[nH]c2=O)c1 | 50% (active) |
| O=C1NC(=S)S/C1=C/c1cccc(OCc2ccccc2)c1 | 29% |
| CCc1ccc(C2=NN(c3ccccc3)C(c3cn(-c4ccccc4)nc3-c3cccnc3)C2)cc1 (configuration not stated) | 20% |
| O=C(Nc1nccs1)c1ccc(N2C(=O)c3cccc([N+](=O)[O-])c3C2=O)cc1 | 56% (active) |
| CCOc1cccc2c1N(C(=O)c1ccccc1)C(C)(C)C(=S)C2=C1SC(C(=O)OC)=C(C(=O)OC)S1 | 45% |
| CC(=O)N(C)c1ccc(NC(=O)/C=C/c2ccccc2)cc1 | 9% |
| O=C(COc1ccccc1Br)N/N=C/c1ccccc1 | 3% |
| CC12CN3CC(C)(CN(C1)C3c1c[nH]c3ccccc13)C2=O (configuration not stated) | 6% |
| O=C(O)c1ccc(C(=O)Nc2ccc(I)cc2)c(C(=O)O)c1 | 9% |
| COc1ccc(-c2nc3cc(NC(=O)c4ccc(F)cc4)ccc3o2)cc1Cl | 13% |
| Cn1cc(/C=C2/SC(=O)N(c3ccccc3)C2=O)c2ccccc21 | 12% |
| O=C1/C(=C/c2ccc(F)cc2)SC(=S)N1c1ccc(F)cc1 | 17% |
| COc1ccc(/C=C2\SC(=S)NC2=O)cc1C | 65% (active) |
| CCOc1ccc(C(=O)NC(=S)Nc2ccc(Cl)cn2)cc1Cl | 60% (active) |
| Cc1ccccc1N1C(=O)/C(=C\c2ccco2)C(=O)N(c2ccccc2)C1=S | 49% |
| O=C(N=Nc1c(O)n(CN2CCCCC2)c2ccccc12)c1ccncc1 | 0% |

| SMILES | inhibition |
| --- | --- |
| NN1CCN(Cc2cccc3ccccc23)CC1 | 7% |
| Cc1c(Cc2ccccc2)c(=O)oc2c(C)c(OS(C)(=O)=O)ccc12 | 0% |
| Cc1cc(OCC(=O)N2CCN(c3ccccn3)CC2)ccc1Br | 24% |
| CCN(CC)c1ccc(N2C(=O)/C(=C\c3ccc(C)o3)SC2=S)cc1 | 3% |
| CC1(C)C(c2ccccc2)=NC(c2ccccc2F)=[N+]1[O-] | 0% |
| O=C1CSC(c2ccc(Cl)c(Cl)c2)N1CCc1ccccc1 (configuration not stated) | 7% |
| O=C(Nc1cccc2ccccc12)/C(=C/c1ccccc1)c1ccccc1 | 28% |
| COC(=O)c1c(NC(=O)c2ccccc2Br)sc(C)c1C | 23% |
| CCOc1ccc(NC(=O)c2c(NC(=O)C(C)(C)C)sc3c2CCCC3)cc1 | 13% |
| COc1ccc(OCC(=O)Nc2sc3c(c2C(N)=O)CCCC3)cc1 | 41% |
| COc1ccc(OC)c(NC(=O)COc2ccc(Cl)c(C)c2)c1 | 15% |
| Cc1ccc(-c2nc3cc(NC(=O)/C=C/c4ccco4)ccc3o2)cc1 | 12% |
| O=C(/C=C/c1ccc2c(c1)OCO2)NCc1ccc(Cl)cc1Cl | 11% |
| O=C1c2ccc(Oc3ccc([N+](=O)[O-])cc3)cc2C(=O)N1c1nc2ccccc2s1 | 11% |
| CC1=NN(c2ccc(S(N)(=O)=O)cc2)C(=O)/C1=C\c1ccc(-c2ccc(C(=O)OC(C)C)cc2)o1 | 25% |
| O=C(COc1ccc(Cl)cc1)Nc1ccc2oc(-c3ccccc3)nc2c1 | 16% |
| O=C(Nc1cccc(Cl)c1Cl)c1ccc(Br)o1 | 16% |
| O=C(N/N=C/c1ccc(O)c(O)c1)c1ccc(O)cc1 | 37% |
| COc1ccc(-c2nc3cc(NC(=S)NC(=O)c4ccccc4Cl)ccc3o2)cc1Cl | 45% |
| CCOc1ccccc1OCCOCCOc1c(C)cc(C)cc1Cl | 33% |
| COc1ccc(C2/C(=C(/O)c3ccc(Cl)cc3)C(=O)C(=O)N2CCCC(=O)O)cc1 (configuration not stated) | 4% |
| Cc1c(C(=O)O)cccc1-n1c(=O)c2cc3c(=O)n(-c4cccc(C(=O)O)c4C)c(=O)c3cc2c1=O | 10% |
| O=C1S/C(=C/c2ccc(F)cc2)C(=O)N1CNc1ccc(I)cc1 | 4% |
| CCN(CC)CCCCCOc1cc(C)cc(C)c1 | 17% |
| O=C(N/N=C/c1ccc(/C=N/NC(=O)c2cccc(I)c2)cc1)c1cccc(I)c1 | 53% (active) |

| SMILES | inhibition |
| --- | --- |
| CCOc1cc(/C=C2\SC(=S)N(C)C2=O)ccc1O | 22% |
| O=C1NC(=Nc2cccc(Cl)c2Cl)S/C1=C\c1ccccc1 | 12% |
| O=C(NCc1ccco1)c1ccc(-c2cc(Cl)ccc2Cl)o1 | 31% |
| COc1ccc2c(c1)-c1c(ssc1=S)C(C)(C)N2C(=O)c1ccccc1OC | 60% (active) |
| S=C(NCCc1ccccc1)Nc1ccc(Cl)cc1Cl | 46% |
| CCN(CC)c1ccc2cc(-c3nnc(NCc4ccc(F)cc4)s3)c(=O)oc2c1 | 0% |
| COc1ccc(NC(=NCCc2ccccc2)SC2CC(=O)N(c3ccc(F)cc3)C2=O)cc1 (configuration not stated) | 9% |
| O=C1Nc2ccccc2NC1C1OC(c2ccccc2)=CC1=O (configuration not stated) | 0% |
| COC(=O)c1cc(NC(=O)c2ccc(-c3ccccc3[N+](=O)[O-])o2)cc(C(=O)OC)c1 | 45% |
| NC1=NC(=O)/C(=C/c2ccc(OS(=O)(=O)c3cccc([N+](=O)[O-])c3)cc2)S1 | 25% |
| O=C(c1nn2c(C(F)(F)F)cc(-c3cccs3)nc2c1Br)N1CCOCC1 | 0% |
| Cc1ccc(-n2nc3ccc(NC(=O)/C=C\c4cccc([N+](=O)[O-])c4)cc3n2)cc1 | 59% (active) |
| O=C1S/C(=C/c2ccc3c(c2)OCO3)C(=O)N1CN1CCCC1 | 10% |
| N#C/C(=C/c1ccc(Sc2ccccc2)o1)C(=O)NCc1ccccc1 | 25% |
| CC1=C(C(=O)Nc2ccccc2)C(c2cccc(Br)c2)NC(=S)N1 (configuration not stated) | 8% |
| COc1ccccc1CC(=O)Nc1ccc(F)cc1 | 10% |
| O=S(=O)(Nc1cccc(F)c1)c1ccc2ccccc2c1 | 27% |
| COc1ccc(S(=O)(=O)N(CCc2ccccc2)CC(=O)NC2CCCCC2)cc1 | 4% |
| O=C1/C(=C/c2ccc(O)c(O)c2)SC(=S)N1c1cccc(F)c1 | 84% (active) |
| CCC(Oc1ccccc1)C(=O)Nc1cc(Cl)ccc1Cl (configuration not stated) | 40% |
| Cc1ccc2cc(C3=C/C(=C/c4cccc(Br)c4)C(=O)O3)ccc2c1 | 4% |
| O=c1nc(/C=C/c2ccc(-c3ccc([N+](=O)[O-])cc3Cl)o2)cc(C(F)(F)F)[nH]1 | 20% |
| O=c1c(C=NCC2CCCO2)c(C(F)(F)F)[nH]n1-c1nc2ccccc2s1 (configuration not stated) | 0% |
| COc1ccc(C2=C/C(=C/c3ccccc3OC)C(=O)O2)c(OC)c1 | 2% |
| COc1ccc(/C=N/c2sc(C)c(C)c2C#N)cc1 | 12% |

| SMILES | inhibition |
| --- | --- |
| CCOc1cc(/C=N/NC(=O)c2ccncc2)ccc1OC(=O)c1ccco1 | 5% |
| CCN1C(=O)/C(=C2\SC(=S)N(CC(=O)O)C2=O)c2ccccc21 | 7% |
| Cc1cc(C)cc(N(CC(=O)NCCSCc2ccc(Cl)cc2)S(C)(=O)=O)c1 | 57% (active) |
| O=S(=O)(Nc1nc2ccccc2s1)c1cccc2cccnc12 | 8% |
| CCOc1ccc(C(=O)NC(=S)Nc2ccc(Cl)c(-c3nc4ccc(C)cc4o3)c2)cc1Cl | 18% |
| COc1ccc(NC(=O)C2CC(C)=C(C)CC2C(=O)O)cc1 (configuration not stated) | 2% |
| Cc1cc2c(cc1C)CN(c1cccc(C(=O)N/N=C/c3ccc(O)c(O)c3)c1)C2 | 62% (active) |
| O=C(Nc1nnc(CSCc2ccccc2F)s1)Nc1ccc(Cl)cc1Cl | 53% (active) |
| COc1ccccc1NC(=O)Nc1nnc(-c2ccccc2SCc2ccc(F)cc2)s1 | 10% |
| CC1=C(C(=O)OCCc2ccccc2)C(c2ccc(C)s2)NC(=O)N1 (configuration not stated) | 19% |
| O=C1OC2C=CC(Br)=CC2C=C1C(=O)N1CCSC1c1ccc2c3c(cccc13)CC2 (configuration not stated) | 6% |
| O=C(COc1ccc(Br)cc1Cl)Nc1cc(Cl)ccc1Cl | 8% |
| CC(=O)Nc1cccc(NC(=O)c2cc(Cl)ccc2Cl)c1 | 56% (active) |
| O=S(=O)(Nc1cccc(Br)c1)c1ccc2ccccc2c1 | 50% (active) |
| CN1C(=O)S/C(=C/c2cccn2-c2ccc(Cl)cc2)C1=O | 44% |
| Cc1ccc2oc(-c3ccc(NC(=O)c4ccc5ccccc5c4)cc3)nc2c1 | 52% (active) |
| CN1C(=O)/C(=C/c2cccn2-c2ccc([N+](=O)[O-])cc2)SC1=S | 42% |
| N=C1S/C(=C\c2ccc(N3CCOCC3)cc2)C(=O)N1c1ccc(Br)cc1 | 53% (active) |
| O=C1NC(=O)N(c2ccc3c(c2)OCO3)C(=O)/C1=C/c1ccc(Sc2ccccc2)o1 | 0% |
| COc1ccc(C(=O)NC(=S)Nc2ccc3oc(-c4cccc(F)c4)nc3c2)cc1Br | 56% (active) |
| COc1ccccc1N1CCN(C(=O)Cc2ccc(Cl)cc2)CC1 | 5% |
| Cc1ccc2oc(-c3cccc(NC(=O)/C=C/c4ccco4)c3)nc2c1 | 6% |
